From PubChem BioAssay
Compounds with a hit are over-represented: about 12% of the library has one in this group of screens.
Cl transport mod = modulates chloride dependent transport by human KCC2; KCC2 cells, thallium flux FluoZin-2 fluorescence; B-score of Tl+ flux slope (higher = more flux/activation; lower = inhibition) at 10 µM; hit rate 2.2% among 190,000; AID 1456;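 active = thallium flux slope and its plate-corrected score both differing from the plate sample mean at a set confidence after two filtering rounds, in either direction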;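 also: slope of fluorescence scaled to starting intensity during 10 to 20 s after thallium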
ROMK mod = human ROMK K+ channel modulation, primary screen. hit rate 2% among 130,000. P48048. B-score at 10 µM. Tet-inducible ROMK, thallium flux fluorescence; actives lie on both sides. AID 1918;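 active = signal ratio slope over the read window, or its plate-corrected B-score, at least 3 SD from the plate mean, either direction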;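 also: B-score of the F/F0 ratio slope over 7 to 12 s after thallium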
Target sequence (P48048 whole entry, looked up): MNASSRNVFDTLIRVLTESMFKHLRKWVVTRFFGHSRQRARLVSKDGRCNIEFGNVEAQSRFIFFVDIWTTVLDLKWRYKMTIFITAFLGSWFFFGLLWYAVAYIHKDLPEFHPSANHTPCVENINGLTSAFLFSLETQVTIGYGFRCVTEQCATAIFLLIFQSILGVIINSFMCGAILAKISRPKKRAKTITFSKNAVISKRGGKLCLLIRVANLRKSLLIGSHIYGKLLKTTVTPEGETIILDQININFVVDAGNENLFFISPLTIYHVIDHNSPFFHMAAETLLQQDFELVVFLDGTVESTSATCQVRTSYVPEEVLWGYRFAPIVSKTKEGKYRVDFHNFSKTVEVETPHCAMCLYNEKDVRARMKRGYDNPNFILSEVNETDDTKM
Insulin prom inh = TRM-6 insulin promoter activity inhibition; hit rate 0.9% among 130,000; AID 1273; inhibition, % at 2 µM; TRM-6 cells (human fetal islet line), insulin promoter-eGFP reporter, imaging; reporter expression induced with tamoxifen;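 active = inhibition above the mean plus 3 SD, with well images judged a real hit on visual review, cut at about 60% in these data, passing the limit was not always enough; inconclusive = inhibition over the cutoff but images rejected on review; inactive = inhibition not above the cutoff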
WT yeast gro inh = growth inhibition of WT yeast, mitochondrial fusion screen; mitochondrial fusion phenotypic screen, WT strain; inhibition, % at 10 µM; hit rate 2.1% among 190,000; AID 1362; in the data active = inhibition above about 58%; tested in S. cerevisiae
Ins promoter up = MIN6 insulin promoter up-regulation; hit rate 0.3% among 190,000; z-score at 5 µM; AID 1625; MIN6 insulin promoter-GFP reporter, high-content imaging; active compounds read high;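 active = z-score above 3 at 5 µM with at least 500 cells counted in the well; inconclusive = wells under 500 cells, flagged as cytotoxic or low count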
Lmaj promast = reduces viability of Leishmania major promastigotes | resazurin fluorescence viability | inhibition, % at 10 µM | hit rate 9% among 200,000; in the data active = inhibition above about 50%;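 also: promastigotes grown with compound for 44 hours at 28 °C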
KCC2 sec1 = confirmation of human KCC2 transport modulators | shares compounds with Cl transport mod | hit rate 15% among 3,700 | normalised thallium flux (F/F0 slope) at 10 µM | HEK293-KCC2, thallium flux, FluoZin2 fluorescence; active compounds read high;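 active = thallium flux slope above the same plate's solvent-only control mean plus 3 SD; inconclusive = the two replicate wells disagree; inactive = no significant difference from solvent-only control wells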
KCC2 bumet counter = thallium flux despite bumetanide block in KCC2 cells, secondary assay 3 | shares compounds with Cl transport mod | HEK293-KCC2 + bumetanide/ouabain, thallium flux FluoZin2; active compounds read high | normalized thallium flux at 10 µM | hit rate 49% among 3,700;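 active = thallium entry rate above the same plate's blocked-transporter control wells by more than 3 SD; inconclusive = the two repeat wells disagree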;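 also: raw slope of fluorescence over initial fluorescence between 10 and 20 s after thallium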
KCC2 sec2 = confirmation of human KCC2 transport modulators; shares compounds with Cl transport mod; HEK293-KCC2, thallium flux FluoZin2 fluorescence; actives lie on both sides; F/F0 rise rate, 10–20 s post-thallium; normalized thallium flux at 10 µM; hit rate 23% among 3,700;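 active = thallium flux slope more than 3 SD above or below the plate's solvent-only control mean, mostly below; inconclusive = the two repeat wells disagreed; inactive = no significant shift from solvent-only controls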;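 also: raw slope with 0.1% DMSO as baseline and bumetanide as block control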
HEK293 Tl flux = acts in parental HEK cells, KCC2 counter-screen; thallium flux rate (normalised fluorescence) at 10 µM; shares compounds with Cl transport mod; hit rate 46% among 3,700; HEK293 parental cells, thallium flux FluoZin2, ouabain; baseline-ratio fluorescence slope, 10–20 s after thallium; AID 1716;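 active = thallium flux rate significantly above the same plate's solvent-only control wells, beyond their mean plus 3 SD; inconclusive = the two replicate wells gave conflicting results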
KCC2 ouabain = confirmation of human KCC2 modulators with ouabain; shares compounds with Cl transport mod; HEK293-KCC2, thallium flux FluoZin2 fluorescence; bidirectional: low = inhibitor, high = activator; raw Tl+ flux slope (below DMSO = inhibition, above = activation) at 10 µM; hit rate 48% among 3,700; AID 1717;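 active = thallium flux slope beyond 3 SD from same-plate DMSO control mean in most replicates, usually higher, sometimes lower; inconclusive = repeat tests gave conflicting results; inactive = no significant difference from controls in most replicates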;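 also: slope of initial-normalized fluorescence between seconds 10 and 20 after thallium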
HEK293 Tl flux2 = parental HEK flux effect, counter-screen 2; hit rate 33% among 3,700; AID 1718; shares compounds with Cl transport mod; thallium flux slope at 10 µM; HEK293 parental, thallium flux FluoZin-2 fluorescence slope;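 active = thallium flux slope above the same plate's solvent-control mean plus 3 SD in both duplicate wells; inconclusive = duplicate wells that disagreed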;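 also: run without ouabain in cells lacking the KCC2 cotransporter; slope of fluorescence scaled to its starting value between 10 and 20 s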
* marks the source's active call; other numbers are inactive results; ? = inconclusive; . = no result given.

SMILES | Cl transport mod | ROMK mod | Insulin prom inh | WT yeast gro inh | Ins promoter up | Lmaj promast | KCC2 sec1 | KCC2 bumet counter | KCC2 sec2 | HEK293 Tl flux | KCC2 ouabain | HEK293 Tl flux2
CC1CCCCN1Cc1cnc(Cl)s1 (stereo not given) | . | . | -3.3 | -1.9 | 0.75 | -5.3 | . | . | . | . | . | .
CCCCC#Cc1ccc(C(=O)NNC(=O)Nc2cc(Cl)cc(Cl)c2)o1 | 0.0123 | . | . | . | -0.17 | . | . | . | . | . | . | .
O=C(CCCSc1nc(-c2ccco2)cc(C(F)(F)F)n1)Nc1ccc2c(c1)OCO2 | -0.398 | . | -9.1 | 31.5 | 0.04 | 25.8 | . | . | . | . | . | .
C=CCn1c(Cc2cccs2)nnc1SCC(=O)c1ccc(F)cc1 | -4.07* | . | 16.7 | -3.0 | 0.38 | -0.1 | 0.00681 | 0.00419 | 0.0262 | 0.00564 | 0.0149* | 0.00884
Cc1c(Cl)cccc1NC(=O)CCN1CCCCCC1 | . | . | -204.6 | -1.1 | -0.5 | 1.0 | . | . | . | . | . | .
CCN(CC)c1ccc(/C=N/Nc2ccccc2)c(O)c1 | 0.682 | . | 60.0 | -6.3 | 0.94 | -7.0 | . | . | . | . | . | .
COc1ccc(Cc2noc(CN(C)CCN3CCc4ccccc4C3)n2)cc1OC | . | -0.0497 | . | 6.9 | 0.06 | 1.2 | . | . | . | . | . | .
CC(C)=CC(=O)OCC(=O)Nc1ccccc1Cl | 0.392 | . | 7.1 | 5.2 | 0.64 | -5.7 | . | . | . | . | . | .
O=C(Nc1ccccc1C(=O)N/N=C/c1ccco1)c1ccc(F)cc1 | 16.9* | 0.0638 | 31.2 | 52.5 | 1.26 | -7.8 | 0.0156* | 0.0635* | 0.0354 | 0.0232* | ? | 0.0123*
Cc1c(NC(=O)c2nn3c(C(F)(F)F)cc(-c4ccccc4)nc3c2Cl)c(=O)n(-c2ccccc2)n1C | -1.22 | 0.883 | -23.1 | 1.7 | 1.2 | 2.7 | . | . | . | . | . | .
CC(=O)c1ccc(C)cc1OC(=O)c1cccc(F)c1 | 0.814 | -0.361 | 33.3 | 2.5 | -0.4 | -6.3 | . | . | . | . | . | .
COc1ccc(CCN2C(=O)CS/C2=N\NC(=O)c2cccs2)cc1OC | -1.15 | . | 23.5 | 0.7 | . | 1.9 | . | . | . | . | . | .
O=C(Nc1cccc(Cl)c1)N1CCN(Cc2ccccc2)CC1 | -4.62* | . | . | -13.1 | -0.92 | 1.2 | 0.00724 | 0.00543 | 0.0298 | 0.00723 | 0.0294* | ?
CC(=O)NC(C)c1nc2ccccc2n1CC(=O)N1C(C)CCCC1C (stereo not given) | 0.0468 | 1.18 | . | -4.1 | 0.08 | -9.6 | . | . | . | . | . | .
CCOc1cc(OCC)cc(C(=O)NC(=S)Nc2cccc(C(F)(F)F)c2)c1 | 3.34* | . | -11.6 | 2.5 | 0.34 | -4.6 | 0.00577 | 0.0136* | 0.0343 | 0.0128* | ? | 0.0136*
CCc1nnc(NC(=O)C(NS(=O)(=O)c2ccc3c(c2)OCCO3)C(C)C)s1 (stereo not given) | 2.09 | 0.0517 | . | -5.5 | 0.13 | -4.2 | . | . | . | . | . | .
CCC1(c2ccccc2)NC(=S)N(c2ccc(C)cc2)N1 (stereo not given) | 77.5* | 0.646 | 5.9 | 62.0* | . | 21.5 | 0.0306* | 0.0999* | 0.0728* | 0.093* | 0.092* | 0.0906*
O=C(NC1CCCC1)c1sc(=S)n2c1[nH]c(=O)c1ccccc12 | 23.8* | -1.42 | . | 10.1 | 0.52 | -0.3 | 0.0155* | 0.0522* | 0.0301 | 0.0243* | 0.0451* | 0.0136*
COc1ccccc1C(=O)NC1CCN(C(=S)NCCc2ccccc2)CC1 | -3.08* | -1.59 | . | 13.8 | -0.45 | -1.1 | 0.00705 | 0.00453 | 0.0249* | 0.00782 | ? | 0.0107
O=C(Nc1ccc(Cl)cc1)NC1CCCc2ccccc21 (stereo not given) | 0.712 | . | -48.6 | -28.5 | . | -3.0 | . | . | . | . | . | .
CCOC(=O)C(C)CC(C)C(=O)N1CCOCCOCCN(C(=O)C(C)CC(C)C(=O)OCC)CCOCC1 (stereo not given) | 0.46 | . | -27.8 | 23.9 | -1.11 | -5.2 | . | . | . | . | . | .
COc1ccccc1OCC(=O)N1CC2(C)CC1CC(C)(C)C2 (stereo not given) | 4.98* | -0.536 | -17.2 | 5.8 | . | -4.9 | 0.00856 | 0.00602 | 0.0331 | 0.00801 | 0.0215 | 0.0102
CCOCCc1nnc(N)s1 | 0.181 | 1.41 | 2.9 | 0.7 | -0.88 | -4.2 | . | . | . | . | . | .
COc1ccc(-c2[nH]c(-c3ccccc3)nc2SCC(=O)NC2CCCC2)cc1 | 0.276 | -0.364 | -12.2 | -4.3 | -0.36 | 20.4 | . | . | . | . | . | .
O=C(CSc1nnc(-c2ccccc2Br)o1)N1CCc2ccccc2C1 | -5.43* | . | . | 7.5 | -0.46 | -7.1 | 0.0152 | 0.00311 | 0.0214* | ? | 0.0108* | 0.00886
SMILES | Cl transport mod | ROMK mod | Insulin prom inh | WT yeast gro inh | Ins promoter up | Lmaj promast | KCC2 sec1 | KCC2 bumet counter | KCC2 sec2 | HEK293 Tl flux | KCC2 ouabain | HEK293 Tl flux2
CN(C)CCCNC(=S)N(Cc1cccs1)Cc1cc2cc3c(cc2[nH]c1=O)OCCO3 | -0.221 | -1.5 | -60.0 | -6.5 | 0.26 | 40.2 | . | . | . | . | . | .
Cn1c(SCC(=O)c2cc(Cl)c(Cl)s2)nnc1-c1ccco1 | -5.32* | . | . | . | -0.28 | . | 0.00712 | 0.0301* | 0.0323 | 0.0223* | 0.0247 | 0.0168*
O=C(Cn1nnc(-c2ccccc2-n2cnnn2)n1)NCc1ccccc1 | -3.98* | . | . | -15.6 | 1.87 | -4.9 | 0.00823 | 0.00458 | ? | 0.00805 | 0.0186 | 0.0115
COC(=O)c1ccc(C)c(NC(=O)CCSc2ccc(Cl)cc2)c1 | 0.00965 | -0.0509 | -41.7 | 10.2 | 0.86 | -3.8 | . | . | . | . | . | .
COc1ccc(NC(C)=O)cc1NC(=O)c1cccc(C(F)(F)F)c1 | -0.366 | -0.822 | . | -12.2 | -1.58 | -4.5 | . | . | . | . | . | .
S=c1[nH]nc(Cc2c[nH]c3ccccc23)o1 | -5.52* | . | 14.3 | -10.9 | 0.32 | -9.8 | 0.00831 | 0.00568 | 0.0229* | 0.0068 | 0.0114* | 0.00943
COc1cccc(CN2CCN(S(=O)(=O)c3ccc(NC(C)=O)cc3)CC2)c1OC | 0.117 | -0.726 | . | -0.6 | 0.08 | -9.1 | . | . | . | . | . | .
Cc1ccc(C)c(C(=O)CC2(O)C(=O)N(C)c3ccccc32)c1 (stereo not given) | -0.296 | -0.849 | 60.7 | 5.3 | 1.22 | -1.3 | . | . | . | . | . | .
CCCCn1c(NS(=O)(=O)c2ccc(C)cc2)c(S(=O)(=O)c2ccccc2)c2nc3ccccc3nc21 | -6.46* | . | . | -8.6 | -1.03 | -4.0 | 0.00901 | 0.017* | 0.033 | ? | ? | 0.0109
COc1cc(NS(=O)(=O)c2ccc(C)cc2)c2ncccc2c1 | 49.4* | . | . | 2.2 | ? | 99.2* | 0.0277* | 0.0926* | 0.0353 | ? | 0.0624* | ?
